Tau fibril FP: qHTS for Inhibitors of Tau Fibril Formation, Fluorescence Polarization | Microtubule-associated protein tau (Homo sapiens), P10636 | 280,000 tested, 0.39% active | AID 1468, 2008 | K18 P301L tau heparin fibrillization, Alexa594 FP, 6 h | Potency, µM (top dose mostly 57.7 µM), hits mostly inhibitors; note: nearly all actives have a fitted effect of over 55% in size
Target sequence (P10636 561-689 P618L limits assumed): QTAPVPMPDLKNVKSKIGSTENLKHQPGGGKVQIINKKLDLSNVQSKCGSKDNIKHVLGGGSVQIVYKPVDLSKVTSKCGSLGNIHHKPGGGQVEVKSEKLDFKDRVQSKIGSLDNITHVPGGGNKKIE
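Heparin (20 uM) drove fibril formation of recombinant tau K18 P301L, 15 uM unlabeled with 0.24 uM Alexa 594 label, for 6 hr at 37 C in 100 mM sodium acetate pH 7. Fluorescence polarization (555/632 nm) read 1 hr after 30 uM ThT.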
KDM4E inh: qHTS Assay for Inhibitors of Human Jumonji Domain Containing 2E (JMJD2E); Lysine-specific demethylase 4E (Homo sapiens), B2RXH2; JMJD2E catalytic domain, FDH-coupled NADH fluorescence (FDH is formaldehyde dehydrogenase); Potency, µM (top dose mostly 57.1 µM), usual class: inhibitors; 230,000 tested, 1.6% active; AID 2147, 2009; active = well fitted inhibition curve with a large enough effect, not every such curve was filed as active; inconclusive = small, poorly fitted or top-dose-only effect, or another doubt; inactive = no such curve, though single readings can be large or run the other way; note: nearly all actives have a fitted effect of over 50% in size
Tau fluor counter: Counterscreen qHTS for Inhibitors of Tau Fibril Formation, Fluorescence Polarization; tau K18 P301L Alexa594 fluorescence, heparin fibrillization; Potency, µM (doses to about 57.7 µM); 280,000 tested, 0.93% active; AID 1463, 2008; note: nearly all actives have a fitted effect of over 55% in size
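Human K18 P301L tau (15 uM unlabeled plus 0.24 uM Alexa 594-labeled, final) in 100 mM sodium acetate pH 7 was mixed with compound and 20 uM heparin and incubated 6 hr at 37 C.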
Tau ThT inhib: qHTS for Inhibitors of Tau Fibril Formation, Thioflavin T Binding; 270,000 tested, 2.1% active; Potency, µM (highest dose often 57.4 µM), usual class: inhibitors; Microtubule-associated protein tau (Homo sapiens), P10636; recombinant tau K18 P301L, heparin-induced fibrillization, ThT fluorescence; note: nearly all actives have a fitted effect of over 55% in size
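Fibril formation assay: tau K18 P301L at 15 uM with trace Alexa 594 label, heparin inducer 20 uM, pH 7 sodium acetate buffer, 37 C for 6 hr; endpoint ThT signal.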
GoLoco inh red: qHTS Assay for Inhibitors of RGS12 GoLoco Motif Activity (Red Fluorophore). 230,000 tested, 0.44% active. Potency, µM (series often up to 61.6 µM), most hits filed as inhibitors. Gai1:RGS12 GoLoco peptide FP, rhodamine, 10 min; active = well fitted inhibition curve with a large enough effect, not every such curve was filed as active; inactive = no such curve, though single readings can be large or run the other way; note: nearly all actives have a fitted effect of over 30% in size
Target sequence (P63096 whole entry, looked up): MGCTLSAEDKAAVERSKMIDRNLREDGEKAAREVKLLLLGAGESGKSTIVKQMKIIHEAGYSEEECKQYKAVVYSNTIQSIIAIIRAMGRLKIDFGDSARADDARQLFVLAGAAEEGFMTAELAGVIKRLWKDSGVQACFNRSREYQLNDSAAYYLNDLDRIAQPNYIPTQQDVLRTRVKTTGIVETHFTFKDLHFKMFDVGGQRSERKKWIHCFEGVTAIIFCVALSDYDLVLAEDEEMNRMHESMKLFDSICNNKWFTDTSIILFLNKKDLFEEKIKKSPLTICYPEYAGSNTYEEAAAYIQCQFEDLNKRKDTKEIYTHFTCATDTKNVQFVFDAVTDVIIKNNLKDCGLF
Hits are given with their value; . = inactive; ? = inconclusive; / = no result given; [ ] = dose if it differs, or a comment. Hits are enriched below; roughly 3.4% of the tested compounds scored in any of these assays. Unless noted, calls come from the whole dose curve; as a rule, active = well fitted curve in the direction sought with a large enough effect; inconclusive = small, poorly fitted or top-dose-only effect, or another doubt; inactive = no such curve, though single readings can be large; an effect the other way counts as inactive or inconclusive.

SMILES | Tau fibril FP | KDM4E inh | Tau fluor counter | Tau ThT inhib | GoLoco inh red
O=C(/C=C\Nc1ccc2c(c1)OCO2)c1ccc(Cl)s1 | . | . | . | 2.8µM | .
COc1cc(OC)c(OC)cc1/C=N/NC(=O)C[n+]1ccccc1 | . | . | . | . | .
CCc1ccc(Nc2n[n+](C)c(-c3ccc(C(=O)O)cc3)s2)cc1 | . | ? | . | . | .
Fc1ccc(Nc2ncnc3onc(-c4cccc(Cl)c4)c23)c(F)c1 | . | / | . | . | /
Cc1ccc(CNC(=O)CCCn2c(=O)c3ccccc3n(Cc3ccccc3Cl)c2=O)cc1 | . | / | . | . | /
CCC(C)Nc1nc(N)c([N+](=O)[O-])c(Nc2cc(OC)ccc2OC)n1 (centres undefined) | . | ? | 17.8µM[quencher] | 15.8µM | .
O=C(Nc1ccc(Br)c(C(F)(F)F)c1)c1ccccc1 | ? | . | ? | . | .
NC(N)=N/N=C\c1ccc(O)c(C(=O)O)c1 | / | / | / | / | .[14.2 µM]
COc1ccc(NS(=O)(=O)c2ccc(OC)c(OC)c2)cc1OC | . | . | . | . | .
O=C(Nc1c(C(=O)N2CCN(c3ccc(F)cc3)CC2)oc2ccccc12)c1c(F)cccc1F | ? | / | ? | . | /
COc1ccc(Br)cc1CNc1ccc(O)cc1 | 25.1µM | ? | ? | 12.6µM | 20µM
O=C(O)CCC(=O)Nc1ccc2ccccc2c1 | / | / | / | / | .[14.2 µM]
CCC(Sc1nc(C)cc(C)n1)C(=O)NC1=NN=C(c2ccc(C)cc2)CS1 (centres undefined) | ? | . | . | 31.6µM | .
O=C(Nc1ccc(F)cc1)Nc1ccc(N2CCOCC2)c2nonc12 | . | . | . | 2.82µM | .
CCn1c(C)[n+](CC)c2ccc(C(=O)N(C)c3ccccc3)cc21 | . | ? | . | . | .
COc1ccc(-c2cn3ccccc3n2)cc1[N+](=O)[O-] | . | . | . | ? | .
CCc1ccc(Cn2c(CNS(=O)(=O)c3ccc(Cl)s3)nc3cccnc32)cc1 | . | / | . | . | /
Cc1nn(-c2ccccc2)c(Cl)c1/C=N/Nc1ccc(S(=O)(=O)Nc2ccccc2C(=O)O)cc1[N+](=O)[O-] | . | . | ? | 8.91µM | .
O=C(/C=C/c1ccco1)NC(=S)Nc1ccc(Cl)cn1 | . | ? | ? | 22µM | .
COc1ccc(NS(=O)(=O)c2ccc3[nH]c4c(c3c2)CCCC4)cc1OC | . | / | 16µM[quencher] | ? | /
COc1ccc(Cn2c(O)c(C=Nc3ccc(O)cc3)c3ccccc3c2=O)cc1 | ? | . | 4.5µM[quencher] | ? | .
Cc1cc(-c2ccc(C)c(S(=O)(=O)Nc3cccc(C#N)c3)c2)on1 | . | / | . | . | /
S=C(Nc1cccnc1)Nc1cccc2cnccc12 | ? | 14µM | . | 13µM | .
Cc1ccccc1C(=O)Nc1ccc2nc(SCCOc3ccccc3)sc2c1 | ? | / | . | . | /
FC(F)(F)c1cccc(NC(=S)Nc2cccc(NC(=S)Nc3cccc(C(F)(F)F)c3)n2)c1 | 20µM | ? | 13µM[quencher] | . | .
SMILES | Tau fibril FP | KDM4E inh | Tau fluor counter | Tau ThT inhib | GoLoco inh red
CC(=O)Oc1c(Cl)cc(Cl)cc1/C=C/c1ccc2ccccc2n1 | . | . | . | . | /
COc1cccc(NS(=O)(=O)c2ccc3[nH]cc(C(=O)NC4CC4)c(=O)c3c2)c1 | . | . | . | . | .
COc1ccc(NC(=S)Nc2cccc3cnccc23)cc1 | ? | . | . | ? | .
CCc1ccccc1NC(=O)Cn1cc2c(n1)CCC(C)C2 (centres undefined) | . | / | . | . | /
Oc1ccccc1-c1nc(/C=C/c2ccccc2)nn1-c1ccccc1 | . | . | ? | . | .
COc1ccc(O)c(N)c1 | 11.2µM | ? | 12.6µM[quencher] | 4.47µM | .
CC(C)c1ccc(NS(=O)(=O)c2ccc3[nH]cc(C(=O)N4CCC(C(N)=O)CC4)c(=O)c3c2)cc1 | . | . | . | . | .
CCOc1ccc2nc(N=NC3=C(O)CC(C)(C)CC3=O)sc2c1 | . | 22µM | . | 14µM | .
COc1ccccc1C(=O)NCCSc1c(C)[nH]c2ccccc12 | . | / | 15.8µM[quencher] | ? | /
CC(C)COc1ccc(C(=O)N2CCN(CCc3ccccn3)CC2)cc1 | . | / | . | . | /
CC(=O)Nc1ccc(S(=O)(=O)Nc2nnc(CC(C)(C)C)s2)cc1 | . | . | . | 3.98µM | .
Cc1ccc(C(=O)NCC(c2ccc3c(c2)OCO3)N2CCN(c3ccc(F)cc3)CC2)cc1 (centres undefined) | . | / | . | ? | /
C=CCn1c(/N=C/c2ccc(N(C)C)cc2)nc2ccccc21 | . | . | . | . | /
Cc1c(C)c2cc(Cl)c(O)c(CN(C)C)c2oc1=O | . | ? | . | . | .
CC(=O)c1ccc(N2C(=O)N(Cc3cccc(C(F)(F)F)c3)c3ccccc3S2(=O)=O)cc1 | . | / | . | . | /
CCN(Cc1ccccc1)C(=O)C(CC(C)C)NS(=O)(=O)c1ccc2c(c1)CCN2C(C)=O (centres undefined) | . | / | . | . | /
Cc1ccc(CCNC(=O)c2ccc(CSCc3ccccc3C)o2)cc1 | . | / | . | . | /
COc1cc(NS(=O)(=O)c2cnc(N)nc2)cc(OC)c1 | . | / | . | . | /
CC1(C)CC(=O)C(C(c2ccc(F)cc2)C2C(=O)CC(C)(C)CC2=O)C(=O)C1 | . | . | . | . | .
CCc1cc(-c2nc(N)ncc2-c2ccc(Br)cc2)c(O)cc1OC | . | . | 12.6µM[quencher] | ? | .
CCn1c(Cl)c(C=O)s/c1=N\S(=O)(=O)c1ccccc1 | 7.1µM | . | . | 8.9µM | .
Cc1ccc(CCNC(=O)c2c[nH]c3ccc(S(=O)(=O)Nc4ccc(C)cc4C)cc3c2=O)cc1 | 4.5µM | / | ? | . | /
O=c1nc(/C=C/c2ccc(-c3ccc(F)cc3)o2)cc(C(F)(F)F)[nH]1 | . | . | . | 16µM | .
O=C(NO)c1ccccc1 | / | / | / | / | 28µM
Nc1ccc(N2CCOCC2)c2nonc12 | ? | . | ? | 14.1µM | .
N#C/C(=C\c1ccc(-c2ccc(C(=O)O)cc2)o1)C(=O)Nc1ccccc1C(=O)O | . | / | . | 2.5µM | /
CC(=O)c1cccc(NC(=O)Nc2sc3nc4n(c(=O)c3c2C)CCC(C)CC4)c1 (centres undefined) | ? | / | 11µM[quencher] | ? | /

High-throughput results: PubChem, National Center for Advancing Translational Sciences (NCATS)
